Measured values: PubChem BioAssay AID1159580 (chemical genetic matrix, 2015)
Values joined by “and” are separate entries in the source; they are usually repeats but may differ in a detail not shown here. Identical values can stand only once. The campaign covered roughly 5,500 compounds. About 2,000 (36%) were called active. Roughly 18% stayed inconclusive and do not appear here. No stated cut-off is given here; in the data, active means normalized growth mostly below about 0.91 (no sharp cut-off); inconclusive means no clear call, values can overlap the other calls; inactive means mostly above about 0.92. The list shows a part of the results.

Assay: chemical genetic growth profiling, strain panel (AID 1159580);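 further: tested at 20 µM; growth read once vehicle control cultures reached saturation at 30 °C; 1 = growth at the plate median or of vehicle wells; lower values mean less growth of the strain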
Details: S. cerevisiae deletion strains, growth OD

Measured: normalized growth

CN(C)CCN(Cc1ccccc1)c1ccccn1
inactive: locus YAL013W, strain DEP1, hits give low values 0.988 | locus YAL021C, strain ccr4, hits give low values 1.01 | locus YAL026C, strain drs2, hits give low values 1.01 | locus YAL030W, strain snc1, hits give low values 1.02 | locus YBL061C, strain skt5, hits give low values 1.01 | locus YBR009C, strain hhf1, hits give low values 0.963 | locus YBR021W, strain FUR4, hits give low values 0.99 | locus YBR023C, strain chs3, hits give low values 1.01 | locus YBR171W, strain sec66, hits give low values 1.02 | locus YBR229C, strain ROT2, hits give low values 1.01 | locus YBR231C, strain swc5, hits give low values 1.02 | locus YBR279W, strain paf1, hits give low values 1.01 | locus YCL011C, strain gbp2, hits give low values 1 | locus YCL016C, strain dcc1, hits give low values 0.997 | locus YCL029C, strain bik1, hits give low values 0.972 | locus YCL061C, strain MRC1, hits give low values 1.03 | locus YCL069W, strain vba3, hits give low values 1.01 | locus YCR088W, strain abp1, hits give low values 0.997 | locus YDL005C, strain med2, hits give low values 1.01 | locus YDL035C, strain GPR1, hits give low values 1.01 | locus YDL040C, strain nat1, hits give low values 1.02 | locus YDL074C, strain BRE1, hits give low values 1.02 | locus YDL101C, strain DUN1, hits give low values 0.987 | locus YDL134C, strain PPH21, hits give low values 1 | locus YDL185W, strain tfp1, hits give low values 0.946 | locus YDL192W, strain arf1, hits give low values 0.98 | locus YDR001C, strain nth1, hits give low values 1.01 | locus YDR069C, strain doa4, hits give low values 1.03 | locus YDR101C, strain arx1, hits give low values 0.988 | locus YDR137W, strain rgp1, hits give low values 1.01 | locus YDR150W, strain NUM1, hits give low values 0.981 | locus YDR159W, strain sac3, hits give low values 0.981 | locus YDR162C, strain NBP2, hits give low values 0.989 | locus YDR195W, strain ref2 1.02 | locus YDR297W, strain sur2, hits give low values 1.02 | locus YDR318W, strain mcm21, hits give low values 1.01 | locus YDR334W, strain swr1, hits give low values 1.01 | locus YDR335W, strain msn5, hits give low values 1.02 | locus YDR388W, hits give low values 1 | locus YDR392W, strain spt3, hits give low values 0.999 | locus YDR502C, strain sam2, hits give low values 1.02 | locus YEL003W, strain gim4, hits give low values 1.02 | locus YEL037C, strain rad23, hits give low values 1.02 | locus YEL061C, strain CIN8 (second series), hits give low values 1.02 | locus YEL061C, strain CIN8, hits give low values 0.992 | locus YER015W, strain faa2, hits give low values 1.01 | locus YER016W, strain bim1, hits give low values 0.964 | locus YER110C, hits give low values 0.973 | locus YER111C, strain swi4, hits give low values 1.02 | locus YER155C, strain BEM2 (second series), hits give low values 1.05 | locus YER155C, strain BEM2, hits give low values 1 | locus YER167W, strain BCK2, hits give low values 0.996 | locus YFR010W, strain ubp6, hits give low values 1.03 | locus YGL078C, strain dbp3, hits give low values 0.991 | locus YGL086W, strain mad1, hits give low values 0.992 | locus YGL167C, strain pmr1, hits give low values 1.01 | locus YGL173C, strain kem1, hits give low values 1.03 | locus YGL227W, strain vid30, hits give low values 1.01 | locus YGL240W, strain doc1, hits give low values 1.04 | locus YGL248W, strain PDE1, hits give low values 1.01 | locus YGL253W, strain hxk2, hits give low values 1 | locus YGR078C, strain PAC10, hits give low values 0.988 | locus YGR135W, strain pre9, hits give low values 1.01 | locus YGR229C, strain SMI1, hits give low values 1 | locus YGR252W, strain gcn5, hits give low values 1.14 | locus YHR013C, strain ard1, hits give low values 0.984 | locus YHR027C, strain rpn1, hits give low values 1 | locus YHR030C, strain SLT2, hits give low values 0.968 and 0.97 | locus YHR079C, strain IRE1 (second series), hits give low values 0.999 | locus YHR079C, strain IRE1, hits give low values 0.953 | locus YHR094C, strain hxt1, hits give low values 0.967 | locus YHR129C, strain ARP1, hits give low values 0.994 | locus YHR142W, strain chs7, hits give low values 1.01 | locus YHR200W, strain rpn10, hits give low values 1 | locus YIL066C, strain RNR3, hits give low values 1 | locus YIL073C, strain SPO22, hits give low values 0.928 | locus YIL125W, strain kgd1, hits give low values 0.976 | locus YIR030C, strain dcg1, hits give low values 0.994 | locus YJL092W, strain hpr5, hits give low values 1.03 | locus YJL095W, strain BCK1 (second series), hits give low values 1.01 | locus YJL095W, strain BCK1, hits give low values 0.96 and 0.975 | locus YJL115W, strain asf1, hits give low values 1.02 | locus YJL129C, strain trk1, hits give low values 1.02 | locus YJL134W, strain LCB3, hits give low values 0.998 | locus YJL154C, strain vps35, hits give low values 1.01 | locus YJL164C, strain tpk1, hits give low values 1 | locus YJL166W, strain qcr8, hits give low values 1.04 | locus YJL168C, strain set2, hits give low values 0.982 | locus YJL187C, strain SWE1 (second series), hits give low values 0.985 | locus YJR043C, strain POL32, hits give low values 1.01 | locus YJR066W, strain TOR1, hits give low values 0.947
